# Assay results reported in PubChem BioAssay AID1159580 (chemical genetic matrix, 2015).
# “And” between values parts separate entries of the source, which are not always exact repeats. Equal values may be shown once. About 2,000 (36%) of roughly 5,500 compounds were called active. About 18% were inconclusive and are not listed. The list shows a part of the results. Unmarked numbers belong to inactive results. No stated cut-off is given here; in the data, active means normalized growth mostly below about 0.91 (no sharp cut-off); inconclusive means no clear call, values can overlap the other calls; inactive means mostly above about 0.92.
# Experiment: chemical genetic growth profiling, strain panel (AID 1159580);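 further: tested at 20 µM; growth read once vehicle control cultures reached saturation at 30 °C; 1 = growth at the plate median or of vehicle wells; lower values mean less growth of the strain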
# Details: S. cerevisiae deletion strains, growth OD
structure (smiles),measurement,setting,value
COc1ccc2c(c1)OCC(Cc1ccc(OC)c(OC)c1)C2=O (stereo unspecified),normalized growth,"locus YAL013W, strain DEP1, hits give low values",0.979
same,normalized growth,"locus YAL021C, strain ccr4, hits give low values",0.982
same,normalized growth,"locus YAL026C, strain drs2, hits give low values",0.928
same,normalized growth,"locus YAL030W, strain snc1, hits give low values",0.972
same,normalized growth,"locus YBL061C, strain skt5, hits give low values",0.959
same,normalized growth,"locus YBR009C, strain hhf1, hits give low values",0.941
same,normalized growth,"locus YBR021W, strain FUR4, hits give low values",0.905
same,normalized growth,"locus YBR023C, strain chs3, hits give low values",0.958
same,normalized growth,"locus YBR171W, strain sec66, hits give low values",0.96
same,normalized growth,"locus YBR229C, strain ROT2, hits give low values",0.993
same,normalized growth,"locus YBR231C, strain swc5, hits give low values",0.924
same,normalized growth,"locus YBR279W, strain paf1, hits give low values",0.973
same,normalized growth,"locus YCL011C, strain gbp2, hits give low values",0.96
same,normalized growth,"locus YCL016C, strain dcc1, hits give low values",0.969
same,normalized growth,"locus YCL029C, strain bik1, hits give low values",0.988
same,normalized growth,"locus YCL061C, strain MRC1, hits give low values",0.923
same,normalized growth,"locus YCL069W, strain vba3, hits give low values",0.967
same,normalized growth,"locus YCR088W, strain abp1, hits give low values",0.987
same,normalized growth,"locus YDL005C, strain med2, hits give low values",0.987
same,normalized growth,"locus YDL035C, strain GPR1, hits give low values",0.954
same,normalized growth,"locus YDL040C, strain nat1, hits give low values",0.982
same,normalized growth,"locus YDL074C, strain BRE1, hits give low values",0.928
same,normalized growth,"locus YDL101C, strain DUN1, hits give low values",0.982
same,normalized growth,"locus YDL185W, strain tfp1, hits give low values",0.999
same,normalized growth,"locus YDL192W, strain arf1, hits give low values",0.986
same,normalized growth,"locus YDR001C, strain nth1, hits give low values",0.973
same,normalized growth,"locus YDR069C, strain doa4, hits give low values",0.964
same,normalized growth,"locus YDR101C, strain arx1, hits give low values",0.974
same,normalized growth,"locus YDR137W, strain rgp1, hits give low values",0.933
same,normalized growth,"locus YDR159W, strain sac3, hits give low values",0.873
same,normalized growth,"locus YDR162C, strain NBP2, hits give low values",0.89
same,normalized growth,"locus YDR195W, strain ref2",1.06
same,normalized growth,"locus YDR297W, strain sur2, hits give low values",0.949
same,normalized growth,"locus YDR318W, strain mcm21, hits give low values",0.978
same,normalized growth,"locus YDR334W, strain swr1, hits give low values",0.98
same,normalized growth,"locus YDR335W, strain msn5, hits give low values",0.986
same,normalized growth,"locus YDR388W, hits give low values",1.01
same,normalized growth,"locus YDR392W, strain spt3, hits give low values",0.544 (active)
same,normalized growth,"locus YDR502C, strain sam2, hits give low values",0.973
same,normalized growth,"locus YEL003W, strain gim4, hits give low values",0.947
same,normalized growth,"locus YEL037C, strain rad23, hits give low values",0.986
same,normalized growth,"locus YEL061C, strain CIN8 (second series), hits give low values",0.985
same,normalized growth,"locus YEL061C, strain CIN8, hits give low values",0.987
same,normalized growth,"locus YER015W, strain faa2, hits give low values",0.968
same,normalized growth,"locus YER016W, strain bim1, hits give low values",0.976
same,normalized growth,"locus YER110C, hits give low values",0.988
same,normalized growth,"locus YER111C, strain swi4, hits give low values",0.982
same,normalized growth,"locus YER155C, strain BEM2 (second series), hits give low values",0.802 (active)
same,normalized growth,"locus YER155C, strain BEM2, hits give low values",0.999
same,normalized growth,"locus YER167W, strain BCK2, hits give low values",0.997
same,normalized growth,"locus YFR010W, strain ubp6, hits give low values",0.97
same,normalized growth,"locus YGL078C, strain dbp3, hits give low values",0.998
same,normalized growth,"locus YGL086W, strain mad1, hits give low values",0.965
same,normalized growth,"locus YGL167C, strain pmr1, hits give low values",0.964
same,normalized growth,"locus YGL173C, strain kem1, hits give low values",0.963
same,normalized growth,"locus YGL227W, strain vid30, hits give low values",0.974
same,normalized growth,"locus YGL240W, strain doc1, hits give low values",0.898
same,normalized growth,"locus YGL248W, strain PDE1, hits give low values",0.954
same,normalized growth,"locus YGL253W, strain hxk2, hits give low values",0.879 (active)
same,normalized growth,"locus YGR078C, strain PAC10, hits give low values",0.905
same,normalized growth,"locus YGR135W, strain pre9, hits give low values",0.993
same,normalized growth,"locus YGR252W, strain gcn5, hits give low values",0.834
same,normalized growth,"locus YHR013C, strain ard1, hits give low values",0.907
same,normalized growth,"locus YHR027C, strain rpn1, hits give low values",0.967
same,normalized growth,"locus YHR030C, strain SLT2, hits give low values",0.989 and 0.988
same,normalized growth,"locus YHR079C, strain IRE1 (second series), hits give low values",1
same,normalized growth,"locus YHR079C, strain IRE1, hits give low values",1.01
same,normalized growth,"locus YHR094C, strain hxt1, hits give low values",1.01
same,normalized growth,"locus YHR129C, strain ARP1, hits give low values",0.976
same,normalized growth,"locus YHR142W, strain chs7, hits give low values",0.897
same,normalized growth,"locus YHR200W, strain rpn10, hits give low values",0.992
same,normalized growth,"locus YIL066C, strain RNR3, hits give low values",0.915
same,normalized growth,"locus YIL073C, strain SPO22, hits give low values",0.925
same,normalized growth,"locus YIL125W, strain kgd1, hits give low values",0.991
same,normalized growth,"locus YIR030C, strain dcg1, hits give low values",0.99
same,normalized growth,"locus YJL092W, strain hpr5, hits give low values",0.981
same,normalized growth,"locus YJL095W, strain BCK1 (second series), hits give low values",0.979
same,normalized growth,"locus YJL095W, strain BCK1, hits give low values",0.887 and 1.01
same,normalized growth,"locus YJL115W, strain asf1, hits give low values",0.974
same,normalized growth,"locus YJL129C, strain trk1, hits give low values",0.892
same,normalized growth,"locus YJL134W, strain LCB3, hits give low values",0.994
same,normalized growth,"locus YJL154C, strain vps35, hits give low values",0.98
same,normalized growth,"locus YJL164C, strain tpk1, hits give low values",0.96
same,normalized growth,"locus YJL166W, strain qcr8, hits give low values",0.909
same,normalized growth,"locus YJL168C, strain set2, hits give low values",0.994
same,normalized growth,"locus YJL187C, strain SWE1 (second series), hits give low values",0.965
same,normalized growth,"locus YJR043C, strain POL32, hits give low values",0.97
same,normalized growth,"locus YJR066W, strain TOR1, hits give low values",0.955
same,normalized growth,"locus YJR075W, strain HOC1, hits give low values",0.972
same,normalized growth,"locus YKL009W, strain mrt4, hits give low values",0.984
same,normalized growth,"locus YKL068W, hits give low values",0.982
same,normalized growth,"locus YKL085W, strain MDH1 (second series), hits give low values",0.995
same,normalized growth,"locus YKL085W, strain MDH1, hits give low values",0.995
same,normalized growth,"locus YKL160W, strain elf1, hits give low values",0.955
same,normalized growth,"locus YKR001C, strain vps1, hits give low values",0.998
same,normalized growth,"locus YKR026C, strain gcn3, hits give low values",0.976
same,normalized growth,"locus YKR091W, strain srl3, hits give low values",0.991
same,normalized growth,"locus YLL001W, strain dnm1, hits give low values",0.897 (active)
same,normalized growth,"locus YLL026W, hits give low values",0.963
same,normalized growth,"locus YLL041C, strain sdh2, hits give low values",0.983
same,normalized growth,"locus YLR027C, strain aat2, hits give low values",0.922 (active)
same,normalized growth,"locus YLR039C, strain RIC1, hits give low values",0.958
same,normalized growth,"locus YLR058C, strain SHM2, hits give low values",0.98
same,normalized growth,"locus YLR102C, strain apc9, hits give low values",0.998
same,normalized growth,"locus YLR113W, strain HOG1, hits give low values",0.931
same,normalized growth,"locus YLR221C, strain rsa3, hits give low values",0.922
same,normalized growth,"locus YLR258W, strain gsy2, hits give low values",0.968
same,normalized growth,"locus YLR262C, strain YPT6 (second series), hits give low values",0.88
same,normalized growth,"locus YLR262C, strain YPT6, hits give low values",0.869
same,normalized growth,"locus YLR268W, strain sec22, hits give low values",0.963
same,normalized growth,"locus YLR320W, strain mms22, hits give low values",0.879
same,normalized growth,"locus YLR330W, strain CHS5, hits give low values",0.961
same,normalized growth,"locus YLR342W, strain FKS1 (second series), hits give low values",0.921
same,normalized growth,"locus YLR342W, strain FKS1, hits give low values",0.951
same,normalized growth,"locus YLR357W, strain rsc2, hits give low values",0.945
same,normalized growth,"locus YLR370C, strain arc18, hits give low values",0.972
same,normalized growth,"locus YLR371W, strain rom2, hits give low values",0.985
same,normalized growth,"locus YLR384C, strain iki3, hits give low values",0.976
same,normalized growth,"locus YLR418C, strain cdc73, hits give low values",0.842
same,normalized growth,"locus YML016C, strain PPZ1, hits give low values",0.995
same,normalized growth,"locus YML032C, strain rad52, hits give low values",0.984
same,normalized growth,"locus YML120C, strain ndi1, hits give low values",0.965
same,normalized growth,"locus YML124C, strain tub3, hits give low values",0.986
same,normalized growth,"locus YMR058W, strain fet3, hits give low values",0.938
same,normalized growth,"locus YMR078C, strain ctf18, hits give low values",1
same,normalized growth,"locus YMR125W, strain sto1, hits give low values",0.994
same,normalized growth,"locus YMR129W, hits give low values",0.981
same,normalized growth,"locus YMR205C, strain PFK2, hits give low values",0.896
same,normalized growth,"locus YMR223W, strain ubp8, hits give low values",1
same,normalized growth,"locus YMR231W, strain pep5, hits give low values",0.993
same,normalized growth,"locus YMR307W, strain GAS1, hits give low values",0.83
same,normalized growth,"locus YNL067W, strain RPL9B, hits give low values",0.968
same,normalized growth,"locus YNL071W, strain lat1, hits give low values",0.82 (active)
same,normalized growth,"locus YNL128W, strain TEP1, hits give low values",0.991
same,normalized growth,"locus YNL183C, strain NPR1, hits give low values",0.961
same,normalized growth,"locus YNL209W, strain ssb2, hits give low values",0.987
same,normalized growth,"locus YNL233W, strain BNI4, hits give low values",0.919
same,normalized growth,"locus YNL248C, strain rpa49, hits give low values",0.928
same,normalized growth,"locus YNL250W, strain rad50, hits give low values",0.998
same,normalized growth,"locus YNL271C, strain bni1, hits give low values",0.989
same,normalized growth,"locus YNL298W, strain CLA4, hits give low values",0.98
same,normalized growth,"locus YNL307C, strain MCK1, hits give low values",0.894 (active)
same,normalized growth,"locus YNL322C, strain KRE1 (second series), hits give low values",0.982
same,normalized growth,"locus YNL322C, strain KRE1, hits give low values",0.985
same,normalized growth,"locus YNR049C, strain mso1, hits give low values",0.985
same,normalized growth,"locus YNR052C, strain pop2, hits give low values",0.989
same,normalized growth,"locus YOL006C, strain TOP1, hits give low values",0.784
same,normalized growth,"locus YOL012C, strain htz1",0.731
same,normalized growth,"locus YOL147C, strain pex11, hits give low values",0.98
same,normalized growth,"locus YOR001W, strain rrp6, hits give low values",0.923
same,normalized growth,"locus YOR061W, strain CKA2, hits give low values",0.984
same,normalized growth,"locus YOR069W, strain VPS5, hits give low values",0.993
same,normalized growth,"locus YOR070C, strain gyp1, hits give low values",0.937
same,normalized growth,"locus YOR080W, strain dia2, hits give low values",0.967
same,normalized growth,"locus YOR083W, strain WHI5, hits give low values",0.936
same,normalized growth,"locus YOR106W, strain vam3, hits give low values",0.978
same,normalized growth,"locus YOR136W, strain idh2, hits give low values",0.99
same,normalized growth,"locus YOR144C, strain elg1, hits give low values",0.978
same,normalized growth,"locus YOR184W, strain ser1, hits give low values",0.884
same,normalized growth,"locus YOR231W, strain MKK1, hits give low values",1.02
same,normalized growth,"locus YOR265W, strain rbl2, hits give low values",1
same,normalized growth,"locus YOR270C, strain vph1, hits give low values",0.821
same,normalized growth,"locus YOR290C, strain snf2, hits give low values",0.935
same,normalized growth,"locus YOR316C, strain cot1, hits give low values",1
same,normalized growth,"locus YPL051W, strain arl3, hits give low values",0.922
same,normalized growth,"locus YPL055C, strain LGE1, hits give low values",0.896
same,normalized growth,"locus YPL078C, strain atp4, hits give low values",0.939
same,normalized growth,"locus YPL106C, strain sse1, hits give low values",0.94
same,normalized growth,"locus YPL240C, strain hsp82, hits give low values",0.993
same,normalized growth,"locus YPL241C, strain CIN2, hits give low values",0.99
same,normalized growth,"locus YPL256C, strain CLN2, hits give low values",1.02
same,normalized growth,"locus YPR119W, strain clb2, hits give low values",0.98
same,normalized growth,"locus YPR141C, strain kar3, hits give low values",0.992
same,normalized growth,"locus YPR163C, strain tif3, hits give low values",0.969
same,normalized growth,"locus YPR167C, strain met16, hits give low values",0.965
same,normalized growth,"strain wtn01, hits give low values",0.971
